The values that follow come from PubChem BioAssay (NCATS).

Inconclusive results are not listed. The source made the active and inactive calls. Unless noted, the call rests on the fitted dose curve; in most records, active means well fitted curve in the direction sought with a large enough effect; inconclusive means small, poorly fitted or top-dose-only effect, or another doubt; inactive means no such curve, though single readings can be large; an effect the other way counts as inactive or inconclusive.

The target of experiment [1] is D(1A) dopamine receptor (Homo sapiens) (UniProt P21728). Description: HTS Assay for Allosteric Agonists of the Human D1 Dopamine Receptor: Primary Screen for Agonists (AID 488981). Further: 0% is about no effect. The method, boiled down:
(§1)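 Calcium flux in an inducible, force-coupled HEK293 Trex D1 line (overnight at 30 C): agonist mode is the 180 s kinetic read after compound; potentiator mode is the following 180 s read after dopamine at EC20.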

Experiment [2] has the same target. Description: HTS Assay for Allosteric Agonists of the Human D1 Dopamine Receptor: Primary Screen for Potentiators (AID 488982). Further: 0% is about no effect. The method, boiled down: as §1
For experiment [3] the target is unchanged. Put plainly: HTS Assay for Allosteric Agonists of the Human D1 Dopamine Receptor: Primary Screen for Antagonists (AID 488983).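 Further: calcium flux response to an EC80 dopamine challenge measured with no-wash dye; nearly all actives have a fitted effect of over 65% in size.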 Further: potency means the concentration at half of the fitted maximal effect. The method, boiled down: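 In this primary screen, compounds are applied to calcium-dye-loaded HEK293 T-REx cells with force-coupled D1 expression induced overnight at 30 C. An EC80 of dopamine follows the 180 s compound phase, and calcium is monitored for a further 180 s.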

Experiment [4] addresses ATPase family AAA domain-containing protein 5 (Homo sapiens) (UniProt Q96QE3). Description: Validation screen for small molecules that inhibit ELG1-dependent DNA repair in human embryonic kidney (HEK293T) cells expressing luciferase-tagged ELG1 (AID 493107).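 Further: cells co-treated with the DNA-damaging agent 5-fluorouridine alongside compound; series mostly up to about 46 µM; on the % scale 0 is the no-effect control and ±100 the full control effect; inhibitors lower the ELG1-luciferase luminescence signal; nearly all actives have a fitted effect of over 70% in size.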 Summed up:
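Compounds reducing 5-fluorouridine-driven ELG1-luciferase signal in HEK293T cells were scored; exposure lasted 16 hr at 37 °C with luminescence detected via ONE-Glo.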

Experiment [5] is described as follows: Nrf2 qHTS screen for inhibitors: Validation (AID 493153; active means well fitted inhibition curve with a large enough effect in the main read-out, with a control signal flat, not every such curve was filed as active; further: potency means the concentration at half of the fitted maximal effect). To be noted: Potency: luciferase luminescence; viability change: measured here: cytotoxicity max response. Summed up: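 In this counterscreened reporter format, each well gives two signals: CellTiter-Fluor fluorescence for cytotoxicity and ARE-luciferase luminescence for Nrf2 function. A549 ARE_Fluc cells in 5% FBS OPTI-MEM were exposed to compound titrations for 18-24 h.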
For orientation: qHTS replaces the single test concentration by a dilution series.

A short description of experiment [6]: qHTS for Inhibitors of Cell Surface uPA Generation: Validation Assay (AID 493164).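 Further: RAW 264.7 macrophage cells exposed to compound for 18 h; 0% is about no effect.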 The method, boiled down:
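Compounds are titrated over seven points (2.45 nM–38.3 uM final) onto pre-plated RAW 264.7 cells and incubated for 18 h. Retained intracellular ATP, measured with ATP-Lite, indicates blocked lethal factor entry.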

Experiment [7] addresses Peptidyl-prolyl cis-trans isomerase NIMA-interacting 1 (Homo sapiens) (UniProt Q13526). Description: qHTS Validation Assay to Find Inhibitors of Pin1 (AID 504536; active means well fitted inhibition curve with a large enough effect in the polarisation, with a control signal flat, not every such curve was filed as active; the % refers to the polarisation;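 further: 0% = full Pin1 enzyme wells and -100% = no-enzyme wells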). The method, boiled down:
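Fluorescence polarization competition: compounds (titration) displace HiFluor-488-labeled Pin1-1b peptide from Pin1 (0.3 uM final) in pH 7.5 HEPES buffer with DTT, 10 min at room temperature; %Activity normalized to no-enzyme wells, curves fitted.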

The target of experiment [8] is Phosphoglycerate kinase, glycosomal (Trypanosoma brucei brucei) (UniProt P07378). Description: qHTS Validation Assay to Find Inhibitors of Phosphoglycerate Kinase (AID 504547).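 Further: control wells lack PGK and mark full inhibition.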 Summed up:
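Luminescence end-point (Kinase-Glo Plus, 10 min) after a 60 min room-temperature coupled reaction. GAPDH at 100nM final supplies 1,3-BPG to PGK. Buffer: 100mM TEA pH 7.6, 5mM MgCl2, 0.01% Tween-20. Wells lacking PGK served as controls.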

Experiment [9] addresses phosphoglycerate mutase (Leishmania major) (UniProt Q4Q090). Put plainly: qHTS Validation Assay to Find Inhibitors of Phosphoglycerate Mutase (AID 504548). Further: series mostly up to about 58 µM; on the % scale 0 is the no-effect control and ±100 the full control effect. To be noted: Potency: inhibition qHTS. Summed up: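 Luminescent end-point read-out via Kinase-GloPlus after a 10-minute development. Reaction: 1.25nM Leishmania major PGAM with substrate and compound, 45 minutes at room temperature in TEA buffer (pH 7.6) with MgCl2 and Tween-20.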

The target of experiment [10] is Ubiquitin carboxyl-terminal hydrolase 1 (Homo sapiens) (UniProt O94782). Description: Inhibitors of USP1/UAF1: Pilot qHTS (AID 504865). Further: nearly all actives have a fitted effect of over 35% in size. Further: potency means the concentration at half of the fitted maximal effect. Summed up:
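USP1/UAF1 complex (1nM) preincubated with compound 15 min at room temperature, then Ub-Rho substrate (150nM final) added. Fluorescence read kinetically at 480/540 nm, 6 reads every 60 seconds. Buffer: 50mM HEPES pH 7.8, 0.5mM EDTA, 0.1 mg/ml BSA, 1mM TCEP, 0.01% Tween-20.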

Experiment [11] can be described thus: qHTS for Inhibitors of ATXN expression: Validation of Cytotoxic Assay (AID 588349). Further: on the % scale 0 is the no-effect control and ±100 the full control effect. The method, boiled down: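 Toxicity of test compounds toward HEK293 cells is scored from cellular ATP content measured by CellTiter Glo. Cells receive titrated doses and incubate 72 hr at 37 degrees C beforehand.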
A short description of experiment [12]: qHTS for Inhibitors of ATXN expression: Validation (AID 588378). Further: series mostly up to about 57 µM; on the % scale 0 is the no-effect control and ±100 the full control effect; nearly all actives have a fitted effect of over 75% in size. Summed up: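 Luminescence from an ATXN2-FFLuc reporter in HEK293 cells served as read-out after 24 h compound treatment at 37 degrees C; CellTiter-Fluor fluorescence was recorded first to assess viability.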
A short description of experiment [13]: Validation screen for small molecules that induce genotoxicity in human embryonic kidney (HEK293T) cells expressing luciferase-tagged ELG1 (AID 493106). Further: 0% is about no effect. Summed up: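 In this validation screen, increased ELG1-luciferase signal flags compounds causing genetic stress. HEK293T reporter cells are treated 16 hr (37 °C, 5% CO2), developed with ONE-Glo for 30 min at room temperature, and imaged on a CCD-based reader.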

ATPase family AAA domain-containing protein 5 (Homo sapiens), sequence (Q96QE3 whole entry, looked up, the tested form may be a part): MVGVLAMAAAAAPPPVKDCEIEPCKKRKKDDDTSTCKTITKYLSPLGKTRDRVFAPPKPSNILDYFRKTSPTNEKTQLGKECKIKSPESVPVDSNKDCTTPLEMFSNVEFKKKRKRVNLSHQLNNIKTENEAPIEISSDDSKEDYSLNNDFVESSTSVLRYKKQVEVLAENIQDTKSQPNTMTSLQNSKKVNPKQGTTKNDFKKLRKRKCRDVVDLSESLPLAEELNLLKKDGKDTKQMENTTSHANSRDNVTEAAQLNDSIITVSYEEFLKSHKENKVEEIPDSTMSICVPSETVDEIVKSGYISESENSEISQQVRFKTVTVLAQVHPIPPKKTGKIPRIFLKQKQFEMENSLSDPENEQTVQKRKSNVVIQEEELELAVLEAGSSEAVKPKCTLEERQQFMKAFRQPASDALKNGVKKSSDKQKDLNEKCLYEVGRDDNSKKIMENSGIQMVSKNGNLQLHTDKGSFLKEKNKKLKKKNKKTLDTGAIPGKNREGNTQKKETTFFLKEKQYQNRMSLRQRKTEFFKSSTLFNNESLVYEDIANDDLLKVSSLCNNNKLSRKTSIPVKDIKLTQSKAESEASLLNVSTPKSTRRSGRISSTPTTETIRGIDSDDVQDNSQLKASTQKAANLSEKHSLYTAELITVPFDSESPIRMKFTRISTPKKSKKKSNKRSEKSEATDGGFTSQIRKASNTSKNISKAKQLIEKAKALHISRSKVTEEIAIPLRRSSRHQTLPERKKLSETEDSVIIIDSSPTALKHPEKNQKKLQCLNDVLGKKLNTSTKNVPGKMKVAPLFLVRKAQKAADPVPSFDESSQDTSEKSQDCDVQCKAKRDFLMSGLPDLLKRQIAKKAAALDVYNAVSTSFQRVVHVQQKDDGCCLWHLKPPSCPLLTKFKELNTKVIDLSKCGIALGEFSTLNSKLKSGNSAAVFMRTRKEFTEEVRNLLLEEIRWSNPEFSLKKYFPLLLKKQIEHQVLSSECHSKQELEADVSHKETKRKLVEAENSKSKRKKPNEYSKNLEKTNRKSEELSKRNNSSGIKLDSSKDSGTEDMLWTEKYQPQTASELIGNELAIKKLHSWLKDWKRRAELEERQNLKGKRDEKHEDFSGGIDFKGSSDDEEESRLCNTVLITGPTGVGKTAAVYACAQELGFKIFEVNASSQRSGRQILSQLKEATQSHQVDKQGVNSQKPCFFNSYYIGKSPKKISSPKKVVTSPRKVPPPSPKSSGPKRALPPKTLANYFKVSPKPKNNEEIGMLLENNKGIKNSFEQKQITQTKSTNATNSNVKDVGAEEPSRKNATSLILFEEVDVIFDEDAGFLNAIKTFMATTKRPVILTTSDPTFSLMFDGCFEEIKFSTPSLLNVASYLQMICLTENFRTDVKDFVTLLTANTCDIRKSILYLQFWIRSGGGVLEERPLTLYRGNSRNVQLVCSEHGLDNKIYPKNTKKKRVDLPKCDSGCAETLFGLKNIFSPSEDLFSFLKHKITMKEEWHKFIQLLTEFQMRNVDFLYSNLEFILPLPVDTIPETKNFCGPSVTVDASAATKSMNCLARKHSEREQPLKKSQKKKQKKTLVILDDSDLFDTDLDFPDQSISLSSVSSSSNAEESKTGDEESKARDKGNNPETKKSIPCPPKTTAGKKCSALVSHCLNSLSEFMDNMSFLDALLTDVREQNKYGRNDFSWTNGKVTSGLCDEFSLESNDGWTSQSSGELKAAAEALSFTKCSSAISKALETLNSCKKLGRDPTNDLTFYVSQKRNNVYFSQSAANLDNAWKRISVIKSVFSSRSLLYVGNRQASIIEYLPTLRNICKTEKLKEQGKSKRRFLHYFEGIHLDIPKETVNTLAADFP
D(1A) dopamine receptor (Homo sapiens), sequence (P21728 whole entry, looked up): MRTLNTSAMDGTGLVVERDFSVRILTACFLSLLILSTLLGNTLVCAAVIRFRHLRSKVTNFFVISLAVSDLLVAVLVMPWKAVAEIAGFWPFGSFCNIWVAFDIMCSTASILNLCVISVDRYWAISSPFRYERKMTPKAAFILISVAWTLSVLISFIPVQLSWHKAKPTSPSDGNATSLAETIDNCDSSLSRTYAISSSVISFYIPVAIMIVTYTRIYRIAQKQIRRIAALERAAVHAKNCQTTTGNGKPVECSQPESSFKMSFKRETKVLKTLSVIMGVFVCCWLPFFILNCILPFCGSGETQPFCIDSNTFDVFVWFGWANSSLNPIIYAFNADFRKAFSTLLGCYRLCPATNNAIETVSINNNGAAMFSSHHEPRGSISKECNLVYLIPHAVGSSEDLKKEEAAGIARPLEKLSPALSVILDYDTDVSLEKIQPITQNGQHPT
Phosphoglycerate kinase, glycosomal (Trypanosoma brucei brucei), sequence (P07378 whole entry, looked up): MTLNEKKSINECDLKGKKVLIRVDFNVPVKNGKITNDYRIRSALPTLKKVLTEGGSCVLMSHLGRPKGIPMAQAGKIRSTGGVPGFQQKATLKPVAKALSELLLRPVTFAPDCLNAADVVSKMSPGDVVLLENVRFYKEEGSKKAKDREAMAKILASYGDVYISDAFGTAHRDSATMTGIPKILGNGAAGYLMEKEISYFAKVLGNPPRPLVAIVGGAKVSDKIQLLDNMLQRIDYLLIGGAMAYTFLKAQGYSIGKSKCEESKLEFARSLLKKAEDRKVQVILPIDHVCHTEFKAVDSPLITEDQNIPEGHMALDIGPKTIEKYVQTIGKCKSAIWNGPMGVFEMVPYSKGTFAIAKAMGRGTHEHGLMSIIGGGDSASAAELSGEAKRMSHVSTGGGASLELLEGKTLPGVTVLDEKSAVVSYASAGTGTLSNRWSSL
Ubiquitin carboxyl-terminal hydrolase 1 (Homo sapiens), sequence (O94782 whole entry, looked up): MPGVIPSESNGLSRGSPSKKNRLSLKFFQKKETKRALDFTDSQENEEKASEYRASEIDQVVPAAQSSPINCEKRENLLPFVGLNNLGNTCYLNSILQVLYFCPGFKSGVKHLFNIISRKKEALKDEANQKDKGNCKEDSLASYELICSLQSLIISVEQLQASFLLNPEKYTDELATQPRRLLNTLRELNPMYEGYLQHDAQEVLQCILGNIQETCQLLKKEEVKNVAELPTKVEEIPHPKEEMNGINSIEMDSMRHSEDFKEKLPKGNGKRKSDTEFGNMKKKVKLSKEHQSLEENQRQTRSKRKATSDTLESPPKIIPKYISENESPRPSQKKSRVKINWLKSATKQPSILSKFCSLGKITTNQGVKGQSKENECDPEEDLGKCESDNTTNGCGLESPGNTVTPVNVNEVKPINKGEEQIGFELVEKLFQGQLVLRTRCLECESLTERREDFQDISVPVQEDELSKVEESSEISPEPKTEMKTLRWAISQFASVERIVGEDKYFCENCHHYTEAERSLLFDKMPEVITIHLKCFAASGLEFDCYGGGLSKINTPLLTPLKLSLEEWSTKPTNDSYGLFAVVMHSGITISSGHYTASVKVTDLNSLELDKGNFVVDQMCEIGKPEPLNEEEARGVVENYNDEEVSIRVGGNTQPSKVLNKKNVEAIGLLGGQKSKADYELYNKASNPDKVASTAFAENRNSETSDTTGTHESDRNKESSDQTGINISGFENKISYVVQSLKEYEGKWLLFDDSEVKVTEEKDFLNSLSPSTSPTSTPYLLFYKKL
phosphoglycerate mutase (Leishmania major), sequence (Q4Q090 1-553): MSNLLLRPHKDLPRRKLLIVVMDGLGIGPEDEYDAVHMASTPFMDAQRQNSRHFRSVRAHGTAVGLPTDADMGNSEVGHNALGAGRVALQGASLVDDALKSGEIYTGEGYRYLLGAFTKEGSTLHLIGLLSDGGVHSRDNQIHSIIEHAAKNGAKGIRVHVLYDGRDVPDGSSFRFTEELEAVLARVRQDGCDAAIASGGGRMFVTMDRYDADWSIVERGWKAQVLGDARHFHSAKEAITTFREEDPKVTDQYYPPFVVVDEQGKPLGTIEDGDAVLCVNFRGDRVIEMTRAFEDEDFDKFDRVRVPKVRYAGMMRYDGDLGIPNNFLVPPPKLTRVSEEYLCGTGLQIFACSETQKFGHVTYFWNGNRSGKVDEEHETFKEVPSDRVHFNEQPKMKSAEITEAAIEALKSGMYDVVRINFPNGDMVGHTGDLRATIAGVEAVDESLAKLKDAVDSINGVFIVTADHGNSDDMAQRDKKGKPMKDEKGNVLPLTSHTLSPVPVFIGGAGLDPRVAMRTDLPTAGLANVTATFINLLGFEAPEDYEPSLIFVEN
Peptidyl-prolyl cis-trans isomerase NIMA-interacting 1 (Homo sapiens), sequence (Q13526 whole entry, looked up): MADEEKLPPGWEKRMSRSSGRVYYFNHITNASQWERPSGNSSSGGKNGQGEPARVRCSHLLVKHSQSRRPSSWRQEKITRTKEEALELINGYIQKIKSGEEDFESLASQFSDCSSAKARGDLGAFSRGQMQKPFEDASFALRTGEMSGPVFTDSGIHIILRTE

With `N[C@H](C(=O)O)[C@H](Cc1ccccc1)C(=O)O`, the Potency result in experiment [1], in experiment [2], in experiment [3], in [4], in experiment [5] and in [7] was “inactive” in each case. Also, the Potency result in experiment [8], in experiment [9], in [10], in [11] and in experiment [12] was “inactive” each time. Moreover, the viability change in experiment [5] was -3.91%. The call in experiment [6] was inactive.

On to `CN1CC(O)C(O)C(O)C1CO` (stereo unspecified), for which the Potency result in [1], in [2], in [3], in experiment [13], in [4] and in [5] was “inactive” in each case. The Potency entry in experiment [7], in [8], in experiment [9], in experiment [10], in experiment [11] and in [12] was “inactive” in each case. In addition, in experiment [5], the viability change worked out at 2.46%. In addition, the compound was classed as inactive in experiment [6].

For `CN1CCc2cc(Cl)c(O)cc2[C@@H](c2ccccc2)C1`, the Potency result in experiment [1], in experiment [13], in [4], in experiment [5], in experiment [7] and in [8] was “inactive” each time. Also, the Potency result in [9], in experiment [10] and in experiment [12] was “inactive” each time. In addition, the viability change in experiment [5] was found to be 5.24%. In addition, the call in experiment [6] was inactive.

For the compound `C=C1C[C@@]23CC[C@H]4[C@@](C)(CCC[C@@]4(C)C(=O)OC4OC(CO)C(O)C(O)C4O)[C@@H]2CC[C@]1(OC1OC(CO)C(O)C(O)C1OC1OC(CO)C(O)C(O)C1O)C3` (stereo partly specified), the Potency entry in experiment [1], in experiment [3], in experiment [13], in [4], in experiment [5] and in experiment [7] was “inactive” in each case. Besides, the Potency entry in experiment [8], in experiment [9], in experiment [10], in experiment [11] and in experiment [12] was “inactive” throughout. Further, the viability change in [5] is -3.06%. Also, in experiment [6], the call was inactive.

With `CCCCCCCCCCC(C)(C)C(=O)Nc1c(OC)cc(OC)cc1OC`, the Potency entry in [1], in experiment [2], in [13], in experiment [4], in experiment [7] and in experiment [8] was “inactive” in each case. Also, the Potency result in experiment [9], in experiment [11] and in experiment [12] was “inactive” throughout. Further, the compound was called inactive in experiment [6]. The Potency in experiment [10] was 44700 nM (active).

`Nc1ncnc2c1nc(Sc1ccc(Cl)cc1)n2[C@H]1OC2COP(=O)(O)O[C@@H]2C1O` (stereo partly specified): the Potency entry in experiment [1], in [2], in experiment [3], in experiment [4], in [5] and in experiment [7] was “inactive” throughout. Moreover, the Potency result in experiment [8], in experiment [9], in experiment [10], in experiment [11] and in experiment [12] was “inactive” in each case. In experiment [5], the viability change stood at 3.2%. Besides, the compound was called inactive in experiment [6].

On to `Cc1nc2n(c(=O)c1CCN1CCC(c3noc4cc(F)ccc34)CC1)CCCC2O` (stereo unspecified), for which the Potency entry in [1], in experiment [2], in experiment [13], in [5], in experiment [7] and in experiment [8] was “inactive” in each case. Moreover, the Potency result in [9], in experiment [10], in experiment [11] and in [12] was “inactive” each time. Further, the Potency in [3] was 1000 nM (active). In addition, in [5], the viability change was 3.12%.

Take `C[C@]12C=CC(=O)C=C1CC[C@@H]1C2=CC[C@]2(C)[C@@H](C(=O)CN3CCN(c4cc(N5CCCC5)nc(N5CCCC5)n4)CC3)CC[C@@H]12`: the Potency entry in [1], in experiment [2], in experiment [3], in experiment [13], in [5] and in experiment [7] was “inactive” in each case. In addition, the Potency result in [8], in [9], in experiment [11] and in experiment [12] was “inactive” throughout. Moreover, in experiment [5], the viability change is -17.1%. Also, the compound was called inactive in experiment [6].

Turning to `C[C@H]1CC2C3CCC4=CC(=O)C=C[C@]4(C)[C@@]3(Cl)[C@@H](O)C[C@]2(C)[C@@]1(O)C(=O)CO` (stereo partly specified), the Potency result in [1], in experiment [2], in [3], in [13], in experiment [4] and in [7] was “inactive” throughout. Further, the Potency result in experiment [8], in [9], in experiment [10] and in experiment [12] was “inactive” throughout. The Potency in experiment [5] was 16.4 nM (active). The viability change in [5] is 4.17%. Further, in experiment [6], the compound was called inactive.

With `Nc1nc2c(cnn2CCc2ccccc2)c2nc(-c3ccco3)nn12`, the Potency entry in [1], in [2], in experiment [3], in experiment [5], in experiment [7] and in [8] was “inactive” throughout. In addition, the Potency entry in experiment [9], in [10], in experiment [11] and in experiment [12] was “inactive” in each case. Also, the viability change in experiment [5] is -1.96%. Also, the result in experiment [6] was inactive.

`CC(C)NC[C@H](O)COc1cccc2ccccc12`: the Potency entry in experiment [2], in [3], in experiment [13], in [4], in experiment [5] and in [7] was “inactive” throughout. The Potency entry in experiment [10] and in experiment [11] was “inactive” in each case. In addition, in [5], the viability change was -4.73%.

In the case of `Nc1ncnc2c1nc(Br)n2C1OC2COP(=O)(O)O[C@@H]2C1O` (stereo partly specified), the Potency entry in experiment [1], in [2], in experiment [3], in experiment [13], in experiment [4] and in experiment [5] was “inactive” each time. Further, the Potency entry in experiment [7], in [9], in [10], in experiment [11] and in experiment [12] was “inactive” in each case. In addition, the viability change in experiment [5] was determined as 1.09%. For the same compound, the outcome in experiment [6] was inactive.
